Bioassay records (PubChem)
RMI FANCM FP = disruptors of RMI1/RMI2 association with MM2 peptide – biochemical, fluorescence polarization, human, primary screen; RMI core complex (RMI1/RMI2) binding to FANCM MM2 peptide, human; RMI core complex with F-MM2 peptide; stronger effect = lower value; FP signal (polarization) at 33 µM; 70,000 compounds, 0.58% hits; AID 1159607, 2016; in the data active = FP signal below about 40
The depositor's hits bear a star; ! = not active in a repeat. This is one part of a sample in which hits are shown more often than they occur.

SMILES	RMI FANCM FP
CCN(CC)CCN(C(=O)Cc1cccc2ccccc12)c1nc2cc3c(cc2s1)OCO3	79
CC(=O)C1CC[C@H]2C3CC[C@H]4C[C@H](O)CC[C@]4(C)C3CC[C@]12C (some centres undefined)	60
O=C(/C=C/c1ccccc1)Nc1ccc(Br)cc1C(=O)c1ccccc1Cl	55
CCN(CC)C(=O)N[C@@H]1C=C2c3cccc4[nH]cc(c34)C[C@H]2N(C)C1	47
C[C@]12CC[C@H](O)CC1=CC[C@@H]1[C@@H]2CC[C@@]2(C)[C@H]1CC[C@]2(C)O	55
CCOC(=O)C1=C(N)Oc2c(c(=O)oc3ccccc23)C1c1ccccc1Cl (centres undefined)	54
CC12CCC3C(CCC4CCCCC43C)C1C/C(=C\c1ccccc1)C2=O (centres undefined)	61
CN1CCN(C(=O)Cc2csc3nc(-c4ccc(F)cc4)cn23)CC1	65
CC12CN([N+](=O)[O-])C3(C#N)CC1CCC23C (centres undefined)	65
CC[C@@H](CO)NC(=O)[C@@H]1C=C2c3cccc4c3c(cn4C)C[C@H]2N(C)C1	37
O=C(CN1C(=O)CCC1=O)C(=O)Nc1ccc(Br)cc1C(=O)c1ccccc1Cl	50
CCN(CC)C(=O)N[C@H]1C=C2c3cccc4[nH]cc(c34)C[C@H]2N(C)C1	20*
Cc1csc(NC(=O)c2cccn(Cc3ccccc3Cl)c2=O)n1	57
O=C(/C=C/c1cccs1)C(=O)Nc1ccc(Br)cc1C(=O)c1ccccc1Cl	30*
CC(=O)O[C@@H]1CC[C@]2(C)C3CC[C@]4(C)C(=O)CCC4C3CC[C@H]2C1 (some centres undefined)	64
COc1ccc(C)cc1NC(=O)c1cccn(Cc2cccc(C(F)(F)F)c2)c1=O	54
CC[C@@H](C(N)=O)N1CCCC1=O	26*
COC(=O)[C@]1(C)CC[C@]2(C)CC[C@]3(C)C4=CCc5c(cc(O)c(O)c5C)[C@]4(C)CC[C@@]3(C)C2C1 (some centres undefined)	13*
CC12CCC3C(CCC4CC(O)CCC43C)C1C/C(=C\c1cccc(Cl)c1Cl)C2=O (centres undefined)	46
CC(C)(C)NCC(O)c1cc(Cl)c(N)c(Cl)c1 (centres undefined)	4*!
O=C(COc1ccccc1F)N1CCN(Cc2nc(C3CC3)cs2)CC1	61
Cc1ccc(C2(O)C[N+]3=C(SCCC3)N2Cc2ccccc2)cc1 (centres undefined)	78
COc1ccc(CC(=O)N2CCN(Cc3csc(-c4ccccc4)n3)CC2)cc1OC	59
CN(C)C(=O)Oc1ccc(C(=O)c2ccc(Cl)cc2)cc1	62
C=C1CC[C@@H]2CCC3C(CCC4(C)C3CC[C@]4(C)O)C2(C)C1 (some centres undefined)	55
CC[C@@]1(O)C[C@H](O[C@H]2C[C@H](N(C)C)[C@H](O)[C@H](C)O2)c2c(cc3c(c2O)C(=O)c2c(O)cccc2C3=O)[C@H]1C(=O)OC	79
CC(CO)NC(=O)C1C=C2c3cccc4[nH]cc(c34)C[C@H]2N(C)C1 (some centres undefined)	42
NCCc1cccc(O)c1	19*
O=c1ccsn1-c1cccc(Cl)c1F	49
O=C(Nc1ccc(S(=O)(=O)N2CC3CC(C2)c2cccc(=O)n2C3)cc1)c1ccco1 (centres undefined)	62
